A selection: hits, their analogues and other compounds. The true share with any hit is near 4.8%.
NR1D1 modulator = modulates human Rev-erb alpha binding to DNA | Rev-erbα–FITC-DNA binding, fluorescence polarization, 90 min | activity, % at 10 µM | 370,000 compounds, 0.79% hits | AID 1259318;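 active = activity above about 14%, limit read from the data; passing the limit was not always enough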;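 also: 0% = DMSO wells with 35 nM protein and 100% = DMSO wells with 750 nM protein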
Target sequence (P20393 whole entry, looked up): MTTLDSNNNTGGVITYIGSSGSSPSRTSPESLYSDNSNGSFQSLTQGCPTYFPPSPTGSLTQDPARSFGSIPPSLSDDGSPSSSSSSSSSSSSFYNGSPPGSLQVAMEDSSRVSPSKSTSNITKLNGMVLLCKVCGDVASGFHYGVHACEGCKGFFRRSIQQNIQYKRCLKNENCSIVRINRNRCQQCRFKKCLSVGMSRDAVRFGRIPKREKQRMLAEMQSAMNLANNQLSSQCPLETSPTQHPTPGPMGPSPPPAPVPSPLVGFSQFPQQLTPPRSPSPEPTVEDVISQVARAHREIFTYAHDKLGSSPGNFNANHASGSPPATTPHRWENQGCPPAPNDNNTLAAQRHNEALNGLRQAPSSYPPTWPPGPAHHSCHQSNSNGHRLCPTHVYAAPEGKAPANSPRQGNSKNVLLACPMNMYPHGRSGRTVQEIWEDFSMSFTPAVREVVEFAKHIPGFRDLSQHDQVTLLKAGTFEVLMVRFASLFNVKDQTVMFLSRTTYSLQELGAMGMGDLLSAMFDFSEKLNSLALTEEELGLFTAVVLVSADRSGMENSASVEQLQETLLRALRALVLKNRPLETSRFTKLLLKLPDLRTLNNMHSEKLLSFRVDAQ
ssDAF12 agonist = activates DAF-12 receptor from parasite S. stercoralis; HEK293 ssDAF-12/GRIP1 lit1-tk-luc reporter, luminescence; % of 3 µM dafachronic acid response; activation, % at 6.8 µM; 370,000 compounds, 1% hits; AID 652126;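 active = activation above the mean over all tested compounds plus 3 SD, cut at about 0.9% in these data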;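 also: 0% = DMSO-only wells and 100% = 3 µM delta7-dafachronic acid wells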
hgDAF12 agonist = activates the H. glycines DAF-12 receptor ligand-binding domain. HEK293 GAL4-hgDAF12 UAS-luciferase reporter, agonist luminescence; normalized to butyrate control. activation, % at 6.8 µM. 370,000 compounds, 1.8% hits. AID 687014;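 active = activation above a cutoff set at the mean of all screened compounds plus 3 SD, cut at about 10% in these data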;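 also: 0% = DMSO wells and 100% = sodium butyrate wells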
DAX1 inh-1 = DAX1 (NR0B1) inhibition, primary screen. HEK293T StAR-luciferase reporter, SF-1/DAX-1 repression relief. inhibition, % at 6.8 µM. 370,000 compounds, 1.1% hits;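 active = inhibition above the mean over all tested compounds plus 3 SD, cut at about 3.6% in these data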;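 also: 0% = DAX-1 cells with DMSO and 100% = cells lacking DAX-1 with DMSO; higher inhibition means more luminescence from relief of DAX-1 repression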
hcDAF12 agonist = H. contortus DAF-12 activation, primary screen; HEK293 hcDAF-12 lit1-tk-luc reporter, luminescence; 0% DMSO, 100% Δ7-dafachronic acid; activation, % at 6.8 µM; 370,000 compounds, 1.4% hits; AID 652067;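 active = activation above the mean of all tested compounds plus 3 SD, cut at about 5.5% in these data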;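 also: 100% = response to 3 µM Δ7-dafachronic acid high control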
DAX1 inh-2 = inhibitors of human orphan nuclear receptor DAX1 (NR0B1) | AID 504766 | HEK293 Gal4-DAX1 luciferase reporter, luminescence | 340,000 compounds, 0.99% hits | inhibition, % at 6.75 µM;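 active = inhibition above the mean over all tested compounds plus 3 SD, cut at about 4.2% in these data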;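 also: 0% = DAX1-transfected cells with DMSO and 100% = empty-vector control cells with DMSO; inhibition shows as a rise in luminescence from relieved DAX1 repression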
The depositor's hits bear a star; . = no result shown.

SMILES	NR1D1 modulator	ssDAF12 agonist	hgDAF12 agonist	DAX1 inh-1	hcDAF12 agonist	DAX1 inh-2
Cc1ccc2nc(-c3ccc(CN4CCC5(CC4)CNc4ccccc45)cc3)c(-c3ccccc3)nc2c1	-3	-1	4	-1	0	.
CCOC(=O)c1sc(NC(=O)c2ccc(S(=O)(=O)N(C)C)cc2)cc1C	9	-3	-4	-2	-5	-2
O=C(CSc1nnc(-c2ccc(Cl)cc2)o1)N1CCOCC1	-4	0	11*	1	2	-1
O=C(COc1ncnc2cc(Cl)ccc12)c1ccc2c(c1)OCCO2	12	0	2	1	2	4.8*
COCc1[nH]nc2c1C(c1ccc(F)cc1)NC2=O (stereo unspecified)	11	-1	3	3	3	.
O=C(Nc1ccccc1O)c1ccc2c(c1)C(=O)N(N1C(=O)c3ccccc3C1=O)C2=O	-6	1.3*	2	1	5.9*	0
C[C@@H](C(=O)Nc1nccs1)N1C(=O)C2CC=CCC2C1=O (stereo partly specified)	-1	-1	-1	1	0	4.8*
CN(C)c1ccc(C2C3=C(CCCC3=O)OC3=C2C(=O)CCC3)cc1	-3	-1	1	0	1	-1
O=C1C(Cl)=C(N2CCOCC2)C(=O)N1CCc1ccccc1	0	0	11*	1	4	2
Cc1cccc(-n2ncc3c(NCc4cccs4)ncnc32)c1	5	1.2*	9	2	1	0
CCCCCCCCN1C(=O)[C@@H](CC(=O)NCCCN2CCCC2=O)C[C@@]2(C(=O)OC)C1=C[C@H](C(C)(C)C)O[C@@H]2C	-4	-1	-3	0	-1	.
CCC(=O)NCCc1nc2cc(NC(=O)c3ccc(Cl)cc3)ccc2n1C	5	-1	10	1	3	0
Nc1nc(Cl)nc2ncn(Cc3ccccc3)c12	-1	0	11*	1	1	-2
O=[N+]([O-])c1cc(-c2ccc(C(=S)N3CCOCC3)o2)ccc1Cl	2	0	1	1	5	1
COC(=O)c1[nH]c2ccc(F)cc2c1NS(=O)(=O)c1ccc(F)c(C)c1	-4	0	-1	0	4	-2
CSc1ccccc1OCc1cc(C(=O)NCc2cccc(C)n2)no1	-6	-1	11*	3	4	2
O=C(CSc1nnc(-c2cccnc2)n1-c1ccc(Cl)cc1)c1ccc(F)cc1	-2	-2	1	-1	-1	.
Oc1ccccc1/C=N/Nc1nccnc1Cl	-3	-1	4	-2	1	-3
Cc1c(C(=O)O)oc2c(F)cccc12	0	-1	-4	0	-3	.
CCOC(=O)C1CCN(C(=O)C(Cc2ccc3c(c2)OCO3)NC(C)=O)CC1 (stereo unspecified)	3	-1	2	-1	-2	.
N#Cc1ccc(OCCCN2CCC(C(O)(c3ccccc3)c3ccccc3)CC2)cc1	-6	-1	-2	1	-1	.
Cc1ccc(S(=O)(=O)NC2c3cccc4cccc(c34)C2Sc2nc(C)cc(C)n2)cc1 (stereo unspecified)	12	1.4*	-1	0	0	-2
Cc1cc(C)n2nc(SCc3nc4ccccc4[nH]3)nc2n1	-1	-1	-1	0	-2	4.5*
COc1cccc(CNC(=O)[C@H]2CCCN2C(=O)[C@H]2CCCN2S(=O)(=O)c2cccc(C)c2)c1	3	-2	-1	0	-1	.
C[C@H]1[C@@H](OC(=O)NCCc2c[nH]c3ccccc23)CC[C@@]23CCCN2C(=O)CCC[C@@H]13	1	-2	-4	.	-1	.
SMILES	NR1D1 modulator	ssDAF12 agonist	hgDAF12 agonist	DAX1 inh-1	hcDAF12 agonist	DAX1 inh-2
COc1ccc(CC(=O)Nc2ccc(-c3cn4ccccc4n3)cc2)cc1	2	-1	3	0	-2	-1
O=C(c1ccccc1Cl)c1c(O)c2ccccc2oc1=O	-4	-1	1	0	-1	5.6*
c1ccc([C@@H]2CCNC[C@H]2COc2ccc3c(c2)OCO3)cc1	-9	.	.	.	.	.
CCCN1CCN(CCCNC(=O)c2ccc3nc(N4CCCCC4)sc3c2)CC1	-3	-1	7	4.4*	3	2
CC1=NN(c2ccccc2)C(=O)C1C(=O)C(=O)Nc1ccc(F)cc1 (stereo unspecified)	-6	-1	11*	4.3*	4	0
CC(C)(O)C#Cc1ccc(C(=O)NC2CCCCC2)s1	5	-1	11*	1	2	1
O=S1(=O)N[C@H](c2ccccc2)COc2cc(Br)ccc21	0	-1	1	-1	-1	.
Cc1ccc(Cn2nnc3c2-c2ccccc2S(=O)(=O)N(C)C3)cc1	0	-2	-3	-1	-2	.
CCOC(=O)c1ccc(N(CC(C)O)CC(C)O)cc1 (stereo unspecified)	-8	.	.	.	.	.
CCN1Cc2c(/C=C/c3ccccc3)nc3ccc(OC)cc3c2N(c2cccc(Cl)c2)C1	3	-1	3	-1	5.7*	0
CCN(CC)C(=O)c1cc2c(=O)n3ccccc3nc2s1	-14	0	10	2	6.5*	0
O=C(Nc1nnc(S(=O)(=O)Cc2ccc(F)cc2)s1)c1ccccc1F	0	1.3*	-1	0	-3	-1
Cc1cc(N2CCN(C(=O)OC(C)(C)C)C[C@H]2C)ccc1N1CCS(=O)(=O)CC1	-6	-2	-3	-1	0	.
O=C(NC1CCCCN(Cc2ccc(Cl)cc2)C1=O)C1C2CC3CC(C2)CC1C3 (stereo unspecified)	6	0	-3	0	-2	.
COc1ccc(C2c3[nH]c4ccccc4c3CCN2C(=O)c2cc3ncccn3n2)c(F)c1 (stereo unspecified)	8	0	6	0	3	-1
Cc1ccc(NC(=O)c2noc3c2CCCCC3)cc1C	2	0	9	4.0*	4	4
COc1ccc([C@H]2OC(=O)C[C@H]2C(=O)N2CCCC2)cc1OC	5	-1	1	0	-1	.
CCOC(=O)C(NC(=O)c1ccccc1)(OCc1ccc(F)cc1)C(F)(F)F (stereo unspecified)	4	0	12*	0	2	1
CCOc1ccccc1-c1nnc(CS(=O)(=O)c2ccccc2)o1	-2	0	1	0	3	0
COc1cc([N+](=O)[O-])ccc1NC(=S)Nc1cccc(C(=O)O)c1	-2	-1	5	1	7.0*	1
Cc1c(N2C(=O)/C(=C3/C(=O)N(C)c4ccccc43)SC2=S)c(=O)n(-c2ccccc2)n1C	-4	-1	-2	1	1	1

Compound activity from PubChem BioAssay.
